According to PubChem BioAssay AID504500 (NMMLSC, 2011):
Results with a measured potency or affinity are listed apart.

Molecular target: Beta-adrenergic receptor kinase 1 (Homo sapiens) (UniProt P25098)
Experiment: aptamer displacement from bead-bound GRK2 – biochemical, cherry pick 1, bead flow cytometry, dose response (AID 504500)
Settings: bead-bound biotinylated GRK2, FAM-aptamer displacement; series mostly up to 33 µM; inhibition of aptamer binding: at the top concentration;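 active means compounds whose curve fit is tight, with span above 25% and half-effect concentration below 10 µM; inactive means the rest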

Sequence of Beta-adrenergic receptor kinase 1 (Homo sapiens) (P25098 whole entry, looked up): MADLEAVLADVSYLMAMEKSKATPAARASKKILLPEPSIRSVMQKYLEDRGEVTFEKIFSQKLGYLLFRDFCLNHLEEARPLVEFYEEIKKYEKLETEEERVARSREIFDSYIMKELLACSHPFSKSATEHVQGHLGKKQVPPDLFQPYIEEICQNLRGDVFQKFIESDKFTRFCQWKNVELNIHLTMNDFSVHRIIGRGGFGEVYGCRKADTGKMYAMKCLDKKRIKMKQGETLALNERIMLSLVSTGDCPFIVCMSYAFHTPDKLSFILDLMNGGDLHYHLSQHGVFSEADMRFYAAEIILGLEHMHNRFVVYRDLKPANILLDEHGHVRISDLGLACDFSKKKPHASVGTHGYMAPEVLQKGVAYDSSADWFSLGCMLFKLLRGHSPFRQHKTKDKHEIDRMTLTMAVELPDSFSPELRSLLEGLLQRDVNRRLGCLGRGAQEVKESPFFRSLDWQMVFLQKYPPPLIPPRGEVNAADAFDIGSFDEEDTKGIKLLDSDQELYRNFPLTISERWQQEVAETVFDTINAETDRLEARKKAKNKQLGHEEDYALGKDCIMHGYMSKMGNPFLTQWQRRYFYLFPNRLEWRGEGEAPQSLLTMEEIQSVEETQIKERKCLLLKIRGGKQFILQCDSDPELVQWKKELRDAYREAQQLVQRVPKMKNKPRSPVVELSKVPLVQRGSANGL

Inhibition of aptamer binding, inactive:
O=C(CCS(=O)(=O)c1ccc(Br)cc1)NC1CCCC1 49.7%
COc1ccccc1CNS(=O)(=O)c1ccc2[nH]cc(C(=O)O)c(=O)c2c1 53.4%
CCN1/C(=C/c2ccc3ccc(C)cc3[n+]2CC)Sc2ccccc21 -3.68%
Cc1ccc(C(=O)Nc2cccc(C(=O)NCc3ccco3)c2)cc1 2.31%
COc1ccc(CCNC(=O)CCS(=O)(=O)c2ccc(Br)cc2)cc1OC 17%
C=C(C)C(=O)Nc1cccc(C2=NOC3(C2)C[C@H](C(N)=O)N(C(=O)CC#N)C3)c1 (some centres not stated) -8.72%
CCc1ccccc1NC(=O)CCS(=O)(=O)c1ccc(Br)cc1 55.8%
CCNc1nc(NCC)n2c(SCC(=O)Nc3ccc(C)c(C)c3)nnc2n1 24.3%
O=C(CCS(=O)(=O)c1ccc(Br)cc1)NCCc1ccccc1 76.5%
COc1ccc(N2CCN(C(CNS(=O)(=O)c3ccc(C)cc3)c3ccccc3)CC2)cc1 (configuration not stated) 3.97%
O=C(CC1SC(N2CCCCC2)=NC1=O)Nc1cccc(C(=O)NCc2ccc(F)cc2)c1 (configuration not stated) 99.4%
O=P(c1ccccc1)(c1ccccc1)c1cc(S(=O)(=O)O)ccc1O -2.57%
CCC(/C=C1\Sc2ccc(OC)cc2N1CC)=C\c1sc2ccc(OC)cc2[n+]1CCCS(=O)(=O)[O-] -7.34%
CC(C)C(C(=O)O)N1C(=O)/C(=C/C=C/c2ccco2)SC1=S (configuration not stated) 27.4%
Cc1cc2ccccc2n1CCNC(=O)c1ccc(S(=O)(=O)N2CCCCC2)cc1 44.1%
CC1CCN(C(=O)c2[nH]cnc2C(=O)Nc2cccc(Cl)c2)CC1 -9.82%
O=C(/C=C/c1ccco1)OCC(=O)N1CCCCC1 3.17%
